Experimental data reported in paper PMC7819943, “Rice protein-binding microarrays: a tool to detect cis-acting elements near promoter regions in rice”.
Whole data set: some 35,000 sequences, median “fluorescence intensity (a.u.)” near 10,000, cut for the highest 2% near 52,000. This is one part of a sample in which the highest values are shown more often than they occur.

Target: T1, OsWOX13 (Oryza sativa, UniProt Q5QMM3 1-267)
T1 sequence: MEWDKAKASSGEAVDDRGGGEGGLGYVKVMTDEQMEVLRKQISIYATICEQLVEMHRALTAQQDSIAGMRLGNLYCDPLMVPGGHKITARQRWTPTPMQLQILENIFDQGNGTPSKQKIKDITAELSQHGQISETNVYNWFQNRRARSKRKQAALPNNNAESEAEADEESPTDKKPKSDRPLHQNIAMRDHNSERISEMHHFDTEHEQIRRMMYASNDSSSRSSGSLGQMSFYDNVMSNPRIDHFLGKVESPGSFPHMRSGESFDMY
Assay: protein-binding microarray (RPBM); PBS, 2% BSA, 51.3 ng/ul salmon testes DNA, 50 uM zinc acetate, 200 nM TF, 25 C, 1 h; high values mean tight binding
Conditions: protein: recombinant; tags: N-terminal polyhistidine and DsRed monomer fusion (pET32a); label: CyDye5-dUTP incorporated in the synthesized complementary strand; 3' TTTTT single-stranded linker to array surface; dsDNA, one strand shown
Method in brief: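 Per-feature fluorescence intensity (arbitrary units), read on an Axon 4000B scanner, is the binding signal. Transcription factors carrying an N-terminal polyhistidine tag and DsRed fusion were expressed in E. coli BL21-CodonPlus and purified on Ni–NTA. A custom Agilent array, made double-stranded by primer extension with Cy5-dUTP and blocked with 2% BSA, was incubated with 200 nM protein in PBS, 2% BSA, salmon testes DNA and 50 µM zinc acetate at 25 °C for 1 h and then washed.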

| Sequence | binding signal |
| --- | --- |
| GGTAATGATTTAACACCACCTAATTTATTTTGAACAAGCTCGGAGTCACCTAGTGCAG | 20500 fluorescence intensity (a.u.) |
| CCGCAATTATTGGCCCTTAATTGTGAGGTTAATCCGTGGCCGGAGTCACCTAGTGCAG | 60900 fluorescence intensity (a.u.) |
| AATACTTGCAAATTAGCTAACTAGTTCTCCTAATTGAGCCCGGAGTCACCTAGTGCAG | 9350 fluorescence intensity (a.u.) |
| GCTTAATTAGCCGCTTCAGTTGCACAGTAACTGAGGAACCCGGAGTCACCTAGTGCAG | 32700 fluorescence intensity (a.u.) |
| CTAATGACGAGATTAATTAGGCTTAATAAATTCGTCTCGCCGGAGTCACCTAGTGCAG | 54800 fluorescence intensity (a.u.) |
| AGAATATGATTTTAAAATTAATTTTAGGGGAGGGTTTTACCGGAGTCACCTAGTGCAG | 26000 fluorescence intensity (a.u.) |
| CAAATAAACAGGGTTCAGTCAAACTCAAGTGAATGAATTGCGGAGTCACCTAGTGCAG | 11500 fluorescence intensity (a.u.) |
| CGGATCCCATTCAATCATTCATTCATGTCGGATTGATGCCCGGAGTCACCTAGTGCAG | 11800 fluorescence intensity (a.u.) |
| GATGAACATTGATTTGCTCGGATCTTGGATGCTGTTTGTGCGGAGTCACCTAGTGCAG | 20800 fluorescence intensity (a.u.) |
| CATTGATTGGATCGTACGCTTGTGTTGCATGACCAATGATCGGAGTCACCTAGTGCAG | 44200 fluorescence intensity (a.u.) |
| TACATGATGGGAAAATAGACTTTTGCAGCAGAGATTGAATCGGAGTCACCTAGTGCAG | 10200 fluorescence intensity (a.u.) |
| TCAATAAATCATAAAACAAATTTATTAAGCCTAATTAATCCGGAGTCACCTAGTGCAG | 14000 fluorescence intensity (a.u.) |
| GATAGATGATATACCCGTTAACAATGAGACGTTTGTGGAGCGGAGTCACCTAGTGCAG | 3270 fluorescence intensity (a.u.) |
| CCCTCAATCAGCTGGTCGGCTGGTCGCACACACCACGTTCCGGAGTCACCTAGTGCAG | 11500 fluorescence intensity (a.u.) |
| ATTGCAGATTGATTTATCTCGTCAAGATTGATGAGCATGCCGGAGTCACCTAGTGCAG | 63500 fluorescence intensity (a.u.) |
| CATTAATTAAACTAACCCATCCATTGATTGATTATCAGTGCGGAGTCACCTAGTGCAG | 63500 fluorescence intensity (a.u.) |
| CAAGATAATTACAAGTTTATAAAACAAACTACTACAGGGACGGAGTCACCTAGTGCAG | 27200 fluorescence intensity (a.u.) |
| CCCTCCATCCCCTCAGTCCACTCAATCACCACACCAGCCACGGAGTCACCTAGTGCAG | 3850 fluorescence intensity (a.u.) |
| TGTTTTCCTAAGTGATTGGTGGGAAACCTCGTAGGATAAGCGGAGTCACCTAGTGCAG | 9180 fluorescence intensity (a.u.) |
| TAAGGCAGAAAACCAAGGCCTTGACATTTCTTTTAGGACACGGAGTCACCTAGTGCAG | 65000 fluorescence intensity (a.u.) |
| AGTGATTAGATTAGTGAACTGATTAACATTTCTTGTGTTCCGGAGTCACCTAGTGCAG | 64700 fluorescence intensity (a.u.) |

| Sequence | binding signal |
| --- | --- |
| AAATTAAATTATACTCAATACACAAGTTTGAATCTGATTCCGGAGTCACCTAGTGCAG | 11400 fluorescence intensity (a.u.) |
| ATGAATTGTTAATTTTGCAAGCTGAACTTCTCATGTTTGGCGGAGTCACCTAGTGCAG | 11100 fluorescence intensity (a.u.) |
| AAAATTTGTCAATAAATATATAGGCAGTCCCGGTCCGTTCCGGAGTCACCTAGTGCAG | 4490 fluorescence intensity (a.u.) |
| CGATGATTGTTAGTATACACTATATGTATGGTGTTTATCCCGGAGTCACCTAGTGCAG | 40600 fluorescence intensity (a.u.) |
| ATACATTAATTTGATGCCCCAATAGAAGCACGCCAATCATCGGAGTCACCTAGTGCAG | 12000 fluorescence intensity (a.u.) |
| ATTATTTGTGATTTGATTGCTAGTGATTTGAACTAATGGCCGGAGTCACCTAGTGCAG | 64300 fluorescence intensity (a.u.) |
| CTGATGATTAGATTTATCATGCTTCCGCGCTTCAAAAGGGCGGAGTCACCTAGTGCAG | 53400 fluorescence intensity (a.u.) |
| ACGGGGTTGCGGTAATTTTAATTGGGCCGAAATGTGATTCCGGAGTCACCTAGTGCAG | 4130 fluorescence intensity (a.u.) |
| TTCGTTCATCATCAATCAAAACATGGGACTATAAGGATTTCGGAGTCACCTAGTGCAG | 7300 fluorescence intensity (a.u.) |
| TTATGACCGGTTTTGATTAGTTAAGAGACGCCAGATATCTCGGAGTCACCTAGTGCAG | 14300 fluorescence intensity (a.u.) |
| TACTAATTTAGAGTATTAAACATAAACTAATAATAAAAGTCGGAGTCACCTAGTGCAG | 9830 fluorescence intensity (a.u.) |
| ATGTATATTAATTACTAGCCAAATGGTTAGCATGATTACTCGGAGTCACCTAGTGCAG | 10900 fluorescence intensity (a.u.) |
| GTGTGTGATGGGTTAATCGATGTGCTATGTTATTGGTTTCCGGAGTCACCTAGTGCAG | 5310 fluorescence intensity (a.u.) |
| TTTGATTTGGGAAAGATAATATATCTTGCTACTTTGTCTTCGGAGTCACCTAGTGCAG | 18200 fluorescence intensity (a.u.) |
| TAAAATTAAGCTCCAAATAAACTATATAAAATTATGTATTCGGAGTCACCTAGTGCAG | 4090 fluorescence intensity (a.u.) |
| GTTGTATGATTGACACTAGATCGAGAAAAGGTGCGACAAACGGAGTCACCTAGTGCAG | 23500 fluorescence intensity (a.u.) |
| GTCATAATTTGAAATTCAAATTTAAACTATTCAAACAAAGCGGAGTCACCTAGTGCAG | 23300 fluorescence intensity (a.u.) |
| AACCCTAGATTGATTTTGCGTGTGCTGCGTGAAGACGGCACGGAGTCACCTAGTGCAG | 41400 fluorescence intensity (a.u.) |
| CTAGAAATTAGGTGATTAATTTATTAAACACAATATTGCCCGGAGTCACCTAGTGCAG | 56900 fluorescence intensity (a.u.) |
| CGTTTCTGATTTGATTCTTCCAAATTTTGGGTTCCTGATTCGGAGTCACCTAGTGCAG | 24800 fluorescence intensity (a.u.) |
| CATTGATTTTGTTTTATTATTTTGGTTGGTGGTGCCGTGTCGGAGTCACCTAGTGCAG | 39100 fluorescence intensity (a.u.) |
